{"source": "the supplement of paper PMC11732987", "about": "“Enantioselective OTUD7B fragment discovery through chemoproteomics screening and high-throughput optimisation” (Communications Chemistry, 2025)", "experiment_in_all_cases": "log2 ratio of Biotin-Ahx-Ub-VS probe labelling (fragment/DMSO); higher = less target engagement (more negative = stronger competition), active = hit call of the paper (q ≤ 0.05, log2 ratio ≤ -1)", "settings_in_all_cases": "compound concentration: 200 uM; treatment time: 3 h", "key": {"USP19": {"molecular_target": "T1, USP19 (UniProt O94966)", "T1 sequence (whole entry)": "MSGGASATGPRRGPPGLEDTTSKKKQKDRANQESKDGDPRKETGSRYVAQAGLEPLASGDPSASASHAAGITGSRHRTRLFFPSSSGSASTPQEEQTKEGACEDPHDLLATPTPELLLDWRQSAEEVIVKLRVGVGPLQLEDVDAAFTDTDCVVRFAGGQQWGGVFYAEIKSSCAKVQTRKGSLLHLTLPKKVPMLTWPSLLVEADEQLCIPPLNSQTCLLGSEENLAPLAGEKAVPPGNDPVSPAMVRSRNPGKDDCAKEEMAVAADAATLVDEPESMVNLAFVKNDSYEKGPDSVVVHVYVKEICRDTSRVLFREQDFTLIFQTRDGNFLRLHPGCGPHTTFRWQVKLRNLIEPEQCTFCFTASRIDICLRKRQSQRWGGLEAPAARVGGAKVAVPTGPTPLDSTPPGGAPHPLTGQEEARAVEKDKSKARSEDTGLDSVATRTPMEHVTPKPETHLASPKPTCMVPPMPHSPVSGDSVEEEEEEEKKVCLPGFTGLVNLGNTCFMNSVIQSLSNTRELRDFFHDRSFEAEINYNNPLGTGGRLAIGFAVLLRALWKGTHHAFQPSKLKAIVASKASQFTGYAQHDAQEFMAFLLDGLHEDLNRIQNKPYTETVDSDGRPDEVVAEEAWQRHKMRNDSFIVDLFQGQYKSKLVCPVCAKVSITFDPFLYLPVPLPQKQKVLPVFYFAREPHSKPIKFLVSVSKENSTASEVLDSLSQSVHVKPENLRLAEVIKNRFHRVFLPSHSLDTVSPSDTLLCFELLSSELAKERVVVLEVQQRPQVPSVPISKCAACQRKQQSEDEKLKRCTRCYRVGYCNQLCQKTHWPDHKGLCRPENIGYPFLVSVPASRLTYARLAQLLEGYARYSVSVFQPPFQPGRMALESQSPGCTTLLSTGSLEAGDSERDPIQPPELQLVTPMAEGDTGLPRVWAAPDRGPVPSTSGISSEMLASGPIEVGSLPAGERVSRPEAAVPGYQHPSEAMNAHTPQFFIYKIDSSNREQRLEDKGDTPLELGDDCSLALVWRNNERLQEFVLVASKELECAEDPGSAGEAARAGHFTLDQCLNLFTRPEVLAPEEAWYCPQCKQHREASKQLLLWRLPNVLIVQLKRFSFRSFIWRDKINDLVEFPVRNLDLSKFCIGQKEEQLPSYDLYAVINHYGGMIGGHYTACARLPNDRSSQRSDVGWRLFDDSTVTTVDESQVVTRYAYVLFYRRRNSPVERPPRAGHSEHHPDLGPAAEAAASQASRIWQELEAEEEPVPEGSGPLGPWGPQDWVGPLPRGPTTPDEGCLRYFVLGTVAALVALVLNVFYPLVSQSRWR", "summary_of_the_method": "(§1)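 Labelling with Biotin-Ahx-Ub-VS (0.5 µM final, 1 h) followed a 3 h triplicate treatment of HEK293T lysate (495 µg per sample, Tris/CHAPS/IGEPAL buffer with protease inhibitors) with fragment at 200 µM or vehicle. Labelled DUBs were NeutrAvidin-enriched, digested with LysC and trypsin, and run by diaPASEF LC-MS/MS. The values, average log2 fragment/vehicle ratios by unpaired t-test, come from global-median-normalised Spectronaut label-free quantities. Proteins with ≥2 unique peptides were used.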"}, "USP22": {"molecular_target": "T2, USP22 (UniProt Q9UPT9)", "T2 sequence (whole entry)": "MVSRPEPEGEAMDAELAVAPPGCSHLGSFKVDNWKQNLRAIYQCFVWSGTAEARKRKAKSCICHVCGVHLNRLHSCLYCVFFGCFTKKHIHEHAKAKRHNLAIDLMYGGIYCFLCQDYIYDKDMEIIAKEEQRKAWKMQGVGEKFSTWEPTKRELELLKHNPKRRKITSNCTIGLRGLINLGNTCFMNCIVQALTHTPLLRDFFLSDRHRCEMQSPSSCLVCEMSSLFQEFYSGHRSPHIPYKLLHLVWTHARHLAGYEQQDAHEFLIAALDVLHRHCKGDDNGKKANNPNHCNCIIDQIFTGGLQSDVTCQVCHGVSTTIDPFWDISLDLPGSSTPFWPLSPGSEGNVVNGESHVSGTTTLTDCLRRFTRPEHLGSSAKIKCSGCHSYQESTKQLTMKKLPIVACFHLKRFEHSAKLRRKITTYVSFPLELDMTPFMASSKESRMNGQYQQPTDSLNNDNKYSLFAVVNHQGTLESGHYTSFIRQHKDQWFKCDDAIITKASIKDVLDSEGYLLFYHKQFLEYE", "summary_of_the_method": "as §1"}, "USP24": {"molecular_target": "USP24 (UniProt Q9UPU5)", "sequence (Q9UPU5 whole entry)": "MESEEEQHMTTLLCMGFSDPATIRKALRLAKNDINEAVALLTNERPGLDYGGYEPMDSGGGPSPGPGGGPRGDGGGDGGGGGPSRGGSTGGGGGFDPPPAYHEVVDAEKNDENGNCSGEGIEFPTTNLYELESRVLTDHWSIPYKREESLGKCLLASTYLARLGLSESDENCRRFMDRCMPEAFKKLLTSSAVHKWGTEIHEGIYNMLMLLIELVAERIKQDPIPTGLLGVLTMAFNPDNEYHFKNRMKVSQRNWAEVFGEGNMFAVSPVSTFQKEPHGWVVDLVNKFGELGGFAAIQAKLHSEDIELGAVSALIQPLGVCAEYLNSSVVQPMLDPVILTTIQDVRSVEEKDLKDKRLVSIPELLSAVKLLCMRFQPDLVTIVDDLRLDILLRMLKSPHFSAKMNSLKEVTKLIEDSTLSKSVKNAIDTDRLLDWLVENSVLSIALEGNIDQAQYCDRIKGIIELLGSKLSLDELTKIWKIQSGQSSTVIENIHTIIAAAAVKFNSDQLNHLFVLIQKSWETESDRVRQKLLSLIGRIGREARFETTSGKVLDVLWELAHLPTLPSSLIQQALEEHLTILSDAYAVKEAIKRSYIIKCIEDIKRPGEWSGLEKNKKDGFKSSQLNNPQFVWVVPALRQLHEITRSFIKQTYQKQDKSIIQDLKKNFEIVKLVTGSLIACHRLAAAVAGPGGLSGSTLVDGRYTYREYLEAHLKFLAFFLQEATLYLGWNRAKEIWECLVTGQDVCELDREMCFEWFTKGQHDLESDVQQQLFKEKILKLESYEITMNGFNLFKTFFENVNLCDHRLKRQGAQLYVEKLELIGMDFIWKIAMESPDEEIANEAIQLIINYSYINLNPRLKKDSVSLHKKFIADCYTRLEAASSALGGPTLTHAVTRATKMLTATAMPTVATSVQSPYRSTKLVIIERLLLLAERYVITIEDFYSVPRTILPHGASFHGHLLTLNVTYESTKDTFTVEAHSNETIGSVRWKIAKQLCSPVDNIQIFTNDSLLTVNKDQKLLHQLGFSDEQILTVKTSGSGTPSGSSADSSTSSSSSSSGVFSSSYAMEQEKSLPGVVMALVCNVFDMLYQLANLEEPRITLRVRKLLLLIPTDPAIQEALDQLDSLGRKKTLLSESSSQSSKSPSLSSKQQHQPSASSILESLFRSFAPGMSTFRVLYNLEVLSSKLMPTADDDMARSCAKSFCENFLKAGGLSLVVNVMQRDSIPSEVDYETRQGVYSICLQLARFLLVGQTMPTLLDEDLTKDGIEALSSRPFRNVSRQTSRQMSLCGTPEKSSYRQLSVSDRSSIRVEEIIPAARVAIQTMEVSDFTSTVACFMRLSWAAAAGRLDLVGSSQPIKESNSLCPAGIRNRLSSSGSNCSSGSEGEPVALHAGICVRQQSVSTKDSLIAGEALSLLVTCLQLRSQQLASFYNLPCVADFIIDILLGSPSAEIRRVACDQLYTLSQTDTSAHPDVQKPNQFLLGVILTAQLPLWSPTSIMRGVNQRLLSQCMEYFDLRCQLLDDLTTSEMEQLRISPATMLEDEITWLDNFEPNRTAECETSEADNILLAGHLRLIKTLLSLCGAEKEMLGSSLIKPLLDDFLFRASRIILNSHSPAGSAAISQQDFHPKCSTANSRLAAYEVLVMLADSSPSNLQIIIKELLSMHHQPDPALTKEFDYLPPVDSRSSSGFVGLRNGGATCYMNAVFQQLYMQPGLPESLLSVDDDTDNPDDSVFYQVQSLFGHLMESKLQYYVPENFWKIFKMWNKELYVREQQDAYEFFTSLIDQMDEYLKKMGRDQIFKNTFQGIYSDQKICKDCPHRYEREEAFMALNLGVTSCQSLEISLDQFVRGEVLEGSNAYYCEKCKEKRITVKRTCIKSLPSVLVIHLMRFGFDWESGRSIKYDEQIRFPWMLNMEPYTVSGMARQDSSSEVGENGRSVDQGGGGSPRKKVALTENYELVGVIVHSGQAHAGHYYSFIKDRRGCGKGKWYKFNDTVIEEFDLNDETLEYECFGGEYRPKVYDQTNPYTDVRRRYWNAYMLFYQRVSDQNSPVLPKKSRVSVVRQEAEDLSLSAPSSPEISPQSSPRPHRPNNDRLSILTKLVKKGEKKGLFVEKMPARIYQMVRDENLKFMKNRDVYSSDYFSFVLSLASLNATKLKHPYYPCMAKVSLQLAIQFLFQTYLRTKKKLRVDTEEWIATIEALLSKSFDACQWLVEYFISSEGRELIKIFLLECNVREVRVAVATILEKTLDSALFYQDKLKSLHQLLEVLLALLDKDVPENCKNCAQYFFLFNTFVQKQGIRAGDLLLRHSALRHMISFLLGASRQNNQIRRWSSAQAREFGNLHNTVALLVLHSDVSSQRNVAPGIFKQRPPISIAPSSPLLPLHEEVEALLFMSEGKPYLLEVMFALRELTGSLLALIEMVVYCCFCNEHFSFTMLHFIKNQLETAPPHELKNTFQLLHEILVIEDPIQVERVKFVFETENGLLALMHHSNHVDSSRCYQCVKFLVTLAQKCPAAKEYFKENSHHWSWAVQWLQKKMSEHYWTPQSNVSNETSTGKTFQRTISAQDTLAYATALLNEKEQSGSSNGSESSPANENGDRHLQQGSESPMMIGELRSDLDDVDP", "summary_of_the_method": "as §1"}, "USP25": {"molecular_target": "T3, USP25 (UniProt Q9UHP3)", "T3 sequence (whole entry)": "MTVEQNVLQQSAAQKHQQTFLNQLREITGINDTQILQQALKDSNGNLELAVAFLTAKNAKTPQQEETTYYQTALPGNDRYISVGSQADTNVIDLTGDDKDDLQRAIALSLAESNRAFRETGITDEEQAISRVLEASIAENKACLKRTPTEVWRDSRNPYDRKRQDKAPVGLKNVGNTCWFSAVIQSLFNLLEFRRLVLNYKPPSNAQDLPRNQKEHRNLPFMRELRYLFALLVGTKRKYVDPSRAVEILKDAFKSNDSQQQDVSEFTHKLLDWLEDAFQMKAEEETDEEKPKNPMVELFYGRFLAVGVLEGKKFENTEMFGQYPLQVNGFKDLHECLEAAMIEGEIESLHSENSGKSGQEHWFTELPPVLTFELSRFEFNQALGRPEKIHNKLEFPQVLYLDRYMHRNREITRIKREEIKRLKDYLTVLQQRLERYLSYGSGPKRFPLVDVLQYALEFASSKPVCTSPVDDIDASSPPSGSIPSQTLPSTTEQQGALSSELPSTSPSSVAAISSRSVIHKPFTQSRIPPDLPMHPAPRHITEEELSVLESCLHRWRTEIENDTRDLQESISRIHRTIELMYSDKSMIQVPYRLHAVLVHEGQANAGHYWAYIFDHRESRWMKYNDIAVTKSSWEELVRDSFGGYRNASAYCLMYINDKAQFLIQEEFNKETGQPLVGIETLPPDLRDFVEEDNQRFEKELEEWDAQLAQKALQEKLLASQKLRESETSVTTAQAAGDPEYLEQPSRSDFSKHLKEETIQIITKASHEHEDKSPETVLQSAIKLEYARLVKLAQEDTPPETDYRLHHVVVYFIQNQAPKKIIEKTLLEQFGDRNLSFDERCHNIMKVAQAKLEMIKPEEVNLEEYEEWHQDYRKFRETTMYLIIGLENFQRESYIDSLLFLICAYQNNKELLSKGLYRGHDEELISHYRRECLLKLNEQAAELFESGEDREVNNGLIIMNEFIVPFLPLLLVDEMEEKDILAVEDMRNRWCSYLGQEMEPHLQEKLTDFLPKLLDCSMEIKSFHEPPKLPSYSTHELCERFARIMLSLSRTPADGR", "summary_of_the_method": "as §1"}, "USP28": {"molecular_target": "T4, USP28 (UniProt Q96RU2)", "T4 sequence (whole entry)": "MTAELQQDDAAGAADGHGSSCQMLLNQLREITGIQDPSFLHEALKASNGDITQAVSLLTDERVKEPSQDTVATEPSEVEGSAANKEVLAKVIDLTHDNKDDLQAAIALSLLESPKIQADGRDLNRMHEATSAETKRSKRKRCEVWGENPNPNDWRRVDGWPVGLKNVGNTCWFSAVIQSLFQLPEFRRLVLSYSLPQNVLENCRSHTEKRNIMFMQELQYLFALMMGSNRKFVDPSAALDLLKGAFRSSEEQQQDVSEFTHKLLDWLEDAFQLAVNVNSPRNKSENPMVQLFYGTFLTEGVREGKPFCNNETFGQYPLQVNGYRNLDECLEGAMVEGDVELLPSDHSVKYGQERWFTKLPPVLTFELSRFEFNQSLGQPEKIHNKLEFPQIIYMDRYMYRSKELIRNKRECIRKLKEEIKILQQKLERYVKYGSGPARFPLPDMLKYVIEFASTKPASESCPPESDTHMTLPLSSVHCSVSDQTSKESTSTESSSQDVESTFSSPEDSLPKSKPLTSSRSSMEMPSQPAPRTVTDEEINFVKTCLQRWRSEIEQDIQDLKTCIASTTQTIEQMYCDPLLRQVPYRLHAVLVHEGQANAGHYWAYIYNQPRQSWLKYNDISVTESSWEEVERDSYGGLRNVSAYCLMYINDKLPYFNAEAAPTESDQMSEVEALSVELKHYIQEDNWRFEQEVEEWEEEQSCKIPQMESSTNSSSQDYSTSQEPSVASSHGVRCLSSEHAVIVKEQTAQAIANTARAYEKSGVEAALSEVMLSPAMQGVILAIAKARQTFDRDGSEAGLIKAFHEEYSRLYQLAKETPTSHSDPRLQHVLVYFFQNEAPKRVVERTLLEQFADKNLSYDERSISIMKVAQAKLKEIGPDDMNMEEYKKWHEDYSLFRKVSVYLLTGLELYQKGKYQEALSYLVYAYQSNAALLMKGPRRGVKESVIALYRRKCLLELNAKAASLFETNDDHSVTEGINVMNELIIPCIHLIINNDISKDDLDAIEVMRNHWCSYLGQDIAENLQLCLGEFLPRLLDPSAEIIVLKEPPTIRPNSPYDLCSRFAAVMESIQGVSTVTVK", "summary_of_the_method": "as §1"}}, "note": "A number with no mark means an inactive call.", "data": [{"smiles": "O=C(CCl)N1CCc2sccc2C1", "values": [{"measurement": "log2 ratio of Biotin-Ahx-Ub-VS probe labelling", "setting": "USP19", "result": "-1.19 (active)"}, {"measurement": "log2 ratio of Biotin-Ahx-Ub-VS probe labelling", "setting": "USP22", "result": -0.23}, {"measurement": "log2 ratio of Biotin-Ahx-Ub-VS probe labelling", "setting": "USP24", "result": "-1.31 (active)"}, {"measurement": "log2 ratio of Biotin-Ahx-Ub-VS probe labelling", "setting": "USP25", "result": "-1.13 (active)"}, {"measurement": "log2 ratio of Biotin-Ahx-Ub-VS probe labelling", "setting": "USP28", "result": -0.791}]}]}
